Screens as filed in PubChem BioAssay.
KCNQ2 pot = KCNQ2 (rat) channel potentiation | O88943 | CHO-K1 KCNQ2, FluxOR thallium flux fluorescence; hits give high values | B-score at 10 µM | 310,000 tested, 0.54% active | AID 2239;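 active = fluorescence ratio B-score at least 3 SD of library B-scores, with initial fluorescence B-score within 3 of them, cut at about 5.3 in these data; same plate scores as AID 2156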;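 also: B-score of peak minus minimum over baseline fluorescence ratio after K+ and Tl+ stimulus; positive B-score means potentiation of KCNQ2 with more thallium influx and brighter signal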
KCNQ2 inh = KCNQ2 (rat) channel inhibition; CHO-K1 KCNQ2, FluxOR thallium flux, 20 min; hits give low values; B-score at 10 µM; 310,000 tested, 1.1% active; AID 2156;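 active = fluorescence ratio B-score at most minus 3 library SDs, with starting brightness B-score within 2 library SDs, cut at about -5.5 in these data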
A number is an active result; - = inactive; . = not tested or not shown. Only some compounds are listed: those with a hit (about 1.6% of all), similar ones and a draw of the others.

SMILES	KCNQ2 pot	KCNQ2 inh
CC(C)(C)OC(=O)NCCCCCc1nnc(SCc2cccc(F)c2)o1	.	-
C=CCn1c(SCc2ccc3c(c2)OCO3)nc2scc(-c3ccco3)c2c1=O	-	-6.12
CCCCOC(=O)Cn1c(=O)c2c(nc(Br)n2Cc2ccccc2)n(C)c1=O	-	-7.46
CCC/C=C(\CCC)C(NC(=O)c1ccc(C(=O)OC)cc1)c1ccc(C(=O)OC)cc1 (stereo not drawn)	-	-7.2
CC1(CCBr)C(=O)N(c2ccccc2)c2ccccc21 (stereo not drawn)	.	-
O=C(NCCOC12CC3CC(CC(C3)C1)C2)c1cccc(Br)c1	-	-7.21
COc1ccc(-n2c(SCC(=O)Nc3cc(C(=O)O)ccc3C)nc3ccccc3c2=O)cc1Cl	-	-
CC1(C(=O)NCc2ccccn2)C=CCN1C(=O)c1ccccc1 (stereo not drawn)	-	-
Cc1noc(C)c1S(=O)(=O)N1CCCC1C(=O)O (stereo not drawn)	.	-
O=C(CCNS(=O)(=O)c1ccccc1F)N1CCN(S(=O)(=O)c2cccc(F)c2)CC1	.	-
COc1ccccc1N1CCN(/N=C/c2cc(OC)c(OC)c(OC)c2)CC1	.	-
COc1cc(CNCCc2c[nH]c3ccccc23)ccc1OCc1ccc(F)cc1	-	-7.2
O=C1CSC(c2cccs2)N1c1ccccc1 (stereo not drawn)	-	-
Cc1ccccc1C(C(=O)NC1CCCCC1)N(C(=O)c1ccccn1)c1cccnc1 (stereo not drawn)	-	-
COc1cccc(NC(=O)Nc2ccncc2)c1	-	-
CC(C)c1csc(CN2CCC(N3CCC(C(=O)NCC4CCCO4)CC3)CC2)n1 (stereo not drawn)	.	-
CCN(CC)CCNC(=O)c1ccc(NC(=O)c2ccccc2-c2ccc(C(F)(F)F)cc2)cc1	.	-
O=C(CCCc1ccccc1)Nc1ccnn1C1CCN(Cc2ccccn2)CC1	6.4	-
Cc1ccc(S(=O)(=O)N2CCC(=O)N(C(COCc3ccc(Cl)cc3Cl)Cc3ccccc3)CC2)cc1 (stereo not drawn)	-	-6
CCn1ccc(C(=O)Nc2ncc(C)s2)n1	-	-
CC(=O)NCC(=O)OCC(=O)c1ccc(C)c(C)c1	.	-
O=C(COc1ccc(Cl)cc1Cl)OCC(=O)N1CCCc2ccccc21	-	-
Fc1ccccc1C1c2[nH]c3ccccc3c2CCN1Cc1ccoc1 (stereo not drawn)	.	-
CCOC(=O)CSc1ccc(C(=O)Nc2ccc(OC)cc2)cn1	.	-
COc1cc(-c2ccc(NC(=O)NC3CC3)c(OC)c2)ccc1NC(=O)NC1CC1	-	-
SMILES	KCNQ2 pot	KCNQ2 inh
COc1ccccc1C(=O)NCCCNC(=O)c1cccnc1	.	-
O=c1c2ccccc2nc(-c2ccccc2)n1O	-	-
CCN(CC)S(=O)(=O)c1ccc(N2CCOCC2)c(NC(=O)COc2ccc(Cl)cc2)c1	-	-6.6
COc1ccc(OC)c(/C=N/NC(=O)CNC(=O)c2ccc(S(=O)(=O)N3CCOCC3)cc2)c1	-	-
COc1ccc(C(C)NC(=O)c2cccc([N+](=O)[O-])c2)cc1OC (stereo not drawn)	-	-
CC(=O)c1cc2c(cc1NC(=O)Nc1cccc(Cl)c1)OCCO2	-	-6.3
O=C(COC(=O)C1(c2ccc(F)cc2)CCCC1)Nc1ncc(C(F)(F)F)cc1Cl	-	-7
CCCN1CC=C2C(C#N)=C(N)C(C#N)(C#N)C(c3cccc(OC)c3OC)C2C1 (stereo not drawn)	.	-
CC1Cc2ccccc2N1C(=S)NC(=O)c1cccc(Br)c1 (stereo not drawn)	28	-
CCOc1ccc(N(Cc2cc3cc(C)ccc3[nH]c2=O)S(=O)(=O)c2ccccc2)cc1	.	-
C/C(=N\Nc1nc(N2CCCCC2)nc(N2CCOCC2)n1)c1cccs1	-	-7.6
CC1CCN(c2c([N+](=O)[O-])nn(-c3ccc4c(c3)OCCO4)[n+]2[O-])CC1	-	-5.6
Cc1ccc(N/C=C2\C(=O)C3(C)CCC2C3(C)C)cc1C (stereo not drawn)	-	-6.5
COc1ccc(S(=O)(=O)NCC2CCCN(Cc3cn(C)nc3C)C2)cc1 (stereo not drawn)	.	-
O=S(=O)(NCCC1=CCCCC1)c1cccc(S(=O)(=O)N2CCOCC2)c1	-	-
CNS(=O)(=O)c1ccc2ccccc2c1	.	-
CC(C)c1nnc(NC(=O)CC23CC4CC(CC(C4)C2)C3)s1	.	-
COc1ccc2nc(SC(C(=O)c3ccccc3)c3ccccc3)nc(C)c2c1 (stereo not drawn)	-	-5.61
COc1ccc(C(=O)N2CCn3c2nc2ccccc23)cc1	.	-
CC(C)=CCc1c(O)cc2c(c1O)C(=O)CC(c1ccccc1)O2 (stereo not drawn)	-	-
O=C(CC1SC(=Nc2ccccc2)N(CCc2ccccn2)C1=O)Nc1ccc(F)cc1 (stereo not drawn)	-	-
CCOc1ccccc1NC(=O)c1cccc2c1C(=O)N(C1CCCCC1)C2	-	-6.33
COc1ccc(OC)c(C(=O)NC(CC(N)=O)c2ccc(NC(C)C)c([N+](=O)[O-])c2)c1 (stereo not drawn)	-	-9.64
CC1Cc2ccccc2N1C(=S)NC(=O)c1ccc(Cl)cc1Cl (stereo not drawn)	21	-
Cc1ccc(C(=O)Nc2ccnc(-c3cccnc3)n2)cc1	-	-
Cc1ccc(S(=O)(=O)Oc2ccc(/C=C3/N=C(c4ccccc4)OC3=O)cc2)cc1	-	-7.4
COC(=O)c1cc(S(=O)(=O)N2CCN(c3cccc(Cl)c3)CC2)c[nH]1	.	-
